A selection: hits, their analogues and other compounds. The true share with any hit is near 19%.
Pf growth 96h: inhibits malaria parasite growth, 96 h; hit rate 6.9% among 320,000; P. falciparum luciferase reporter growth, 96 h; Potency, µM (series often up to 28.7 µM), inactives show at the top dose activity change, negative = inhibition, most hits filed as inhibitors; also: potency is read from the fitted curve at half-maximal effect; % is scaled to controls: 0 for no effect and ±100 for the full control effect
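P. falciparum expressing integrated firefly luciferase grown in erythrocytes (2% hematocrit, 0.05% parasitemia final) with compounds for 96 hours at 37 C, 5% CO2. Growth inhibition read as loss of luminescence after adding luciferase detection reagent.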
AMA1 RON2 block: disrupts binding of P. falciparum AMA1 to RON2 | AID 720542 | AlphaScreen AMA1-biotinylated RON2 peptide binding | hit rate 0.2% among 360,000 | Potency, µM (series often up to 58.2 µM), inactives show at the highest dose activity change, negative = inhibition, most hits filed as inhibitors;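 also: potency is read from the fitted curve at half-maximal effect; 0% = vehicle wells and -100% = peptide control; nearly all actives have a fitted effect of over 45% in size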
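AMA1 (3D7) with his tag at 25 nM final met compounds first, then biotinylated RON2 peptide at 25 nM; detection used donor plus acceptor beads, 10 µg/mL apiece, read by AlphaScreen after 30 min at room temperature.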
Shiga inhibitor: Shiga toxin inhibition; Vero cells, Shiga toxin protein synthesis inhibition reporter; inhibition, % at 38.7 µM; hit rate 9.2% among 290,000; AID 2315; in the data active = inhibition mostly above about 28%, no sharp cut-off; inactive = mostly below about 43%; also: 0% is about no effect
CHX counter: counter-screen hit for Shiga toxin inhibitors, cycloheximide. cell reporter, cycloheximide protein synthesis inhibition counterscreen. max response, %. hit rate 12% among 300,000. AID 2314; in the data active = max response mostly above about 13%, no sharp cut-off; inactive = mostly below about 14%; also: read at 38.3 µM for the half of the compounds with a filed dose; 0% is about no effect
Pf growth 48h: P. falciparum growth inhibition at 48 hours (one generation); P. falciparum luciferase growth in erythrocytes, 48 h; Potency, µM (series often up to 28.7 µM), inactives show top-dose activity change, negative = inhibition, most hits filed as inhibitors; hit rate 5.9% among 310,000; AID 504832; also: potency is read from the fitted curve at half-maximal effect; % is scaled to controls: 0 for no effect and ±100 for the full control effect
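Compounds are pin-transferred into medium, infected erythrocytes (2% hematocrit, 0.1% parasitemia final) are added, and plates sit one parasite generation at 37 C in 5% CO2. Detection reagent is then added and luminescence measured.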
SARS PLP yeast: blocks SARS-CoV papain-like protease in a yeast assay | S. cerevisiae expressing SARS-CoV PLpro, growth rescue | Potency, µM (titrated, usually from 32.9 µM), inactives show at the highest dose activity, positive = growth rescue, actives largely listed as activators | hit rate 0.19% among 330,000 | AID 485353; calls by dose curve; also: potency is read from the fitted curve at half-maximal effect; 0% is about no effect; nearly all actives have a fitted effect of over 55% in size
* = called active by the depositor; ? = inconclusive; . = not tested or not shown; [ ] = dose if it differs, or a comment. Unless noted, calls follow the shape of the dose curve; as a rule, active = well fitted curve in the direction sought with a large enough effect; inconclusive = small, poorly fitted or top-dose-only effect, or another doubt; inactive = no such curve, though single readings can be large; an effect the other way counts as inactive or inconclusive.

SMILES | Pf growth 96h | AMA1 RON2 block | Shiga inhibitor | CHX counter | Pf growth 48h | SARS PLP yeast
CO/N=C\CC(=O)Nc1ccc(Cl)cc1Cl | 56% | 1% | 46 | 21* | 25% | 0%
Cc1ccc(CN(C)C(=O)C2CCN(C(=O)Nc3ccccc3)CC2)o1 | -6% | -5% | . | . | -17% | 0%
CCOCCCNC(=S)N1C2CCC1CC(NC(=O)NC13CC4CC(CC(C4)C1)C3)C2 (stereo not drawn) | 3.7µM* | -5% | -8 | -2 | 4.7µM* | 3%
CCCC(=O)NCCSC | 0% | 12% | -6 | 10 | 5% | 8%
COc1ccc2[nH]c(=O)c(CN(CC3CCCO3)C(=S)Nc3cccc(C)c3)cc2c1 (stereo not drawn) | 25% | -5% | -8 | -1 | ? | 0%
COc1ccc(-c2c3c(=O)n(C)c(=O)n(C)c3cn2C2CCCCC2)cc1 | 22% | -19% | -10 | 7 | ? | 1%
COc1ccc([N+](=O)[O-])cc1NC(=O)Nc1ccc(OC)c(OC)c1 | 19%[5.75 µM] | -28% | 23 | 27 | ? | 0%
Cc1ccc(-c2cc(C(=O)OCC(=O)NC3CC3)c3ccccc3n2)cc1 | 39% | -6% | . | . | 77% | 6%
Nc1nc(SCc2ccc(Cl)c(Cl)c2)n[nH]1 | ? | -9% | 54 | 8 | -13% | 0%
CCn1cc(CN2CCC(n3nccc3NC(=O)Cc3ccccc3)CC2)c(C)n1 | -17% | -7% | -9 | -3 | 0% | 10%
C/C(=N\NC(=O)c1cccc(Cl)c1)c1cccc(NC(=O)c2ccco2)c1 | 12µM* | -5% | 91* | 24* | ? | -7%
COc1cccc(OCC(=O)NNC(=O)C(=O)Nc2cccc(C)c2)c1 | 55% | 98% | 60 | 28* | 41% | -5%
CCN(CC)CCOc1ccc(C(O)(Cc2ccc(Cl)cc2)c2ccc(C)cc2)cc1 (stereo not drawn) | 9.5µM* | . | -13 | -4 | 13µM* | .
CC1=CC(=O)C(Sc2ccc(C)cc2)=CC1=O | . | 13µM* | . | . | . | .
Cc1ccc(CN=c2c([N+](=O)[O-])nn(-c3ccc4c(c3)OCCO4)n2O)cc1 | ? | ? | 164* | 73* | 94% | -89%
CCN(CC)CCNC(=O)c1cc(Nc2ccc(OC)c(OC)c2)nc2ccccc12 | 1% | -16% | -6 | 8 | ? | -1%
Cc1csc(NC(=O)C2CCCN(S(=O)(=O)c3cccnc3)C2)n1 (stereo not drawn) | 9% | 0% | -16 | -6 | . | 0%
Cc1nc(-c2cccc(S(=O)(=O)N3CCOCC3)c2)cs1 | 72% | -4% | 2 | -2 | 13µM* | 7%
CC(C)OC(=O)c1c(NC(=O)c2cccs2)sc2c1CCCC2 | -12% | 9% | 36 | 5 | 21% | 9%
Cc1cc(C)c2sc(NC(=O)C3CC3)nc2c1 | 65% | 24% | 42* | 27* | 47% | -3%
CCCn1nnc(NC(=O)c2cccc(OCc3ccccc3)c2)n1 | . | 0% | 11 | 11 | -22% | -9%
COCCn1c(-c2ccc(OC)cc2)cnc1SCC(=O)Nc1cccc2ccccc12 | 1.7µM* | ? | -6 | 10 | ? | -5%
CC(=O)Nc1ccc(NC(=O)c2cccc(S(=O)(=O)N3CCCCCC3)c2)cc1 | . | -5% | . | . | . | -1%
CN(C)CCN(C(=O)CN1C(=O)c2ccccc2C1=O)c1nc2cc3c(cc2s1)OCO3 | 11% | -1% | 49 | 27* | ? | -1%
CC(C)c1nc(SCC(=O)Nc2ccc3c(c2)OCCO3)n[nH]1 | 19% | 3% | 55 | 9 | 4% | -6%
SMILES | Pf growth 96h | AMA1 RON2 block | Shiga inhibitor | CHX counter | Pf growth 48h | SARS PLP yeast
CCOC(=O)N1CCN(CC(O)COC2CC(C)CCC2C(C)C)CC1 (stereo not drawn) | . | -1% | -21 | -4 | ? | -3%
CCN(CC(=O)Nc1ccc(OC)cc1)CC(=O)Nc1cccc(S(=O)(=O)N2CCOCC2)c1 | . | 50% | . | . | . | .
N/C(=N\OC(=O)CC1CCCCC1)c1ccc(Br)cc1 | ? | 23% | 22 | 12 | 26% | -3%
CN(C)c1ccc(S(=O)(=O)N2CCCCC2)cc1NC(=O)COc1ccccc1F | -14% | -4% | 16 | -5 | ? | -8%
Cc1ccc(-n2cc(CN3CCNC(=O)CC3)c(-c3ccc(F)cc3)n2)cc1 | ? | -13% | 17 | -3 | ? | 1%
Cc1cc(C)c(C)c(OCCNCc2ccccc2)c1 | 12µM* | -3% | -1 | -1 | -20% | -9%
CN1CCN(C(=O)/C=C/c2cccc(Cl)c2)CC1 | 0% | -1% | 20 | 17* | -5% | 6%
COC(=O)c1ccsc1NC(=O)CN1CCN(c2ncccn2)CC1 | 0% | -9% | -20 | -4 | 12µM* | -8%
COc1ccc(NC(=O)c2cc(F)c(F)cc2Cl)cc1Cl | 29% | 1% | 50* | 46* | 42% | 0%
O=C(CSc1nc2ncc(Cl)cc2[nH]1)N1CCC(Cc2ccccc2)CC1 | . | -7% | . | . | . | 0%
COc1ccc(-n2nc([N+](=O)[O-])c(=NCCc3cccc(C)c3)n2O)cc1 | -13% | ? | -1 | 10 | -12% | -1%
Cc1cc(Cl)ccc1NC(=O)/C=N/O | 3% | -5% | 8 | 2 | 1.9µM* | -1%
COC(=O)C1=C(C)N(CCc2ccc(OC)c(OC)c2)C(=O)/C1=C\c1ccc(O)cc1 | -3% | -15% | -7 | -3 | 12µM* | -14%
C/C(=N\OCC(=O)Nc1ccccc1C(=O)O)c1cccs1 | -1% | -2% | 98* | 34* | 91% | 5%
COc1ccc(NC(=O)C2CCCN(C(=O)Nc3ccc(F)cc3)C2)cc1OC (stereo not drawn) | -8% | 0% | -2 | -5 | 13% | -1%
CCCCN(C(=O)NC(=O)Nc1nc2ccc(OC)cc2s1)S(C)(=O)=O | 69% | 0% | 48* | 53* | 115% | -10%
Cc1nc2cc(NC(=O)c3ccc(S(=O)(=O)N(C)c4ccccc4)cc3)ccc2o1 | ? | 13% | 126* | 30* | ? | -5%
Cc1ccc(C)c(OCC(=O)Nc2cc(NC(=O)COc3cc(C)ccc3C)cc(C(=O)O)c2)c1 | 8.3µM* | -16% | 13 | -2 | 15% | 1%
O=C(CCCCC(=O)Nc1ccccc1)Nc1ccccc1 | -1% | 3% | . | -2 | 9% | 2%
Cc1cccc(-c2nnc(SCC(=O)C(C)(C)C)n2C)c1 | 1% | -7% | 73* | 37* | ? | -2%
Cc1ccc(-c2cc(C(=O)O)c3cc(Br)ccc3n2)s1 | ? | -1% | 42* | 23* | 32% | 1%
Cn1c(Nc2ccc(F)cc2)nc2ccccc21 | -1% | -4% | 18 | 10 | 5% | -9%
O=C(NCc1ccco1)C(c1ccco1)N(CCc1ccccc1)C(=O)Cn1nnc2ccccc21 (stereo not drawn) | 2.3µM* | -4% | 18 | 7 | ? | -5%
O=c1[nH]c(C2CC2)nc2sc3c(c12)CCCC3 | 21% | 0% | -1 | -2 | -2% | -2%
Clc1ccc(-c2csc(N3CCSCC3)n2)cc1 | 7% | -13% | 114* | 35* | 87% | -13%
